This note sets out measurements from PubChem BioAssay (NCI).

The panel holds about 83,000 compounds, 20% with a hit somewhere; the sample as a whole holds those more often.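 Assay: single dose, 48 h. Readout: percent growth (0 = no net growth; negative = cell death). Active: <10.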 Values without a mark were called inactive. Active and inactive are the calls of the source.

Among the test systems are HCT-15 colon; HT29 colon; SNB-75 CNS; SNB-19 CNS; U251 CNS; PC-3 prostate; SK-MEL-5 melanoma; UACC-62 melanoma; LOX IMVI melanoma; SK-MEL-28 melanoma; SK-MEL-2 melanoma; EKVX NSCLC; SN12C renal; UO-31 renal; TK-10 renal; ACHN renal; CAKI-1 renal; A498 renal; CCRF-CEM leukemia; MOLT-4 leukemia.
Common to all, as to assay: NCI-60 one-dose screen, 48 h (100 = growth as untreated, 0 = no growth, -100 = all killed)
What all share (details): 10 µM

For the compound `CN1CCN(c2ccc(C(=O)/C=C/c3cc(Br)ccc3F)cc2)CC1`, the growth in the assay on HCT-15 colon was -22.6% (active); with HT29 colon it was -13.2% (active); with SNB-75 CNS it was 40.1%; with SNB-19 CNS it was 56.5%; with U251 CNS, 23.8%; in the assay with PC-3 prostate, 37.1%. Also, the growth is 18.6% in the assay with SK-MEL-5 melanoma; 64% in the assay on UACC-62 melanoma; -91.8% (active) in the assay with LOX IMVI melanoma; 90.8% in the assay on SK-MEL-28 melanoma; 107% in the assay on SK-MEL-2 melanoma; 55.7% in the assay on EKVX NSCLC. Further, the growth with SN12C renal is 38.2%; in the assay on UO-31 renal, 44.2%; in the assay on TK-10 renal it was 88.6%; with ACHN renal, 63.7%; in the assay on CAKI-1 renal, 50%; with A498 renal, 107%. Moreover, the growth in the assay on CCRF-CEM leukemia is -11.4% (active); in the assay on MOLT-4 leukemia, 24%.

Take `CO[C@@H]1CSSC1Cn1nc(-c2ccc(Oc3ccccc3)cc2)c2c(N)ncnc21` (stereo not given in full): the growth was 37.2% in the assay with HCT-15 colon; 28.5% in the assay with HT29 colon; 97.9% in the assay with SNB-75 CNS; 69.1% in the assay with SNB-19 CNS; 49.5% in the assay on U251 CNS; 43.6% with PC-3 prostate. The growth was 7.95% (active) with SK-MEL-5 melanoma; -53.9% (active) with UACC-62 melanoma; 39.4% with LOX IMVI melanoma; -34.4% (active) in the assay with SK-MEL-28 melanoma; 27.2% with SK-MEL-2 melanoma; 25.3% in the assay with EKVX NSCLC. The growth with SN12C renal was 60.6%; in the assay on UO-31 renal, 21.3%; with TK-10 renal, 20.3%; in the assay with ACHN renal it was 40.4%; in the assay on CAKI-1 renal, 32.4%; with A498 renal it was 80.8%. Further, the results for the growth with CCRF-CEM leukemia and in the assay with MOLT-4 leukemia were -8.26% (active) and -16.6% (active), respectively.

For `CN(C)c1ccc(/C=C/c2nc3ccccc3c(=O)n2CC(=O)Nc2ccccc2)cc1`, the growth in the assay with HCT-15 colon was 52.4%; in the assay on HT29 colon, 63.6%; in the assay with SNB-75 CNS, 62.6%; in the assay on SNB-19 CNS it was 62.9%; in the assay on U251 CNS, 16.5%; with PC-3 prostate, 67.5%. The growth is 62% in the assay on SK-MEL-5 melanoma; 43.7% with UACC-62 melanoma; 1.57% (active) in the assay with LOX IMVI melanoma; 35.6% in the assay on SK-MEL-28 melanoma; 71.4% in the assay with SK-MEL-2 melanoma; 63.6% in the assay on EKVX NSCLC. The growth in the assay with SN12C renal was 39%; in the assay with UO-31 renal it was 54.3%; with TK-10 renal, 95%; in the assay with ACHN renal, 18.8%; with CAKI-1 renal, 24.4%; in the assay with A498 renal, 70.5%. The growth in the assay on CCRF-CEM leukemia is 90%; in the assay on MOLT-4 leukemia, 79.5%.

For `O=[N+]([O-])c1ccc(-c2nc(-c3ccccc3)c(-c3ccccc3)n2-c2ccc(S(=O)(=O)Nc3ncccn3)cc2)cc1`, the growth with HCT-15 colon is 23.8%; with HT29 colon, 41.4%; in the assay with SNB-75 CNS it was 44.1%; with SNB-19 CNS, 27.3%; in the assay with U251 CNS, 35.8%; in the assay on PC-3 prostate, 29.7%. Moreover, the growth in the assay with SK-MEL-5 melanoma was 28.4%; with UACC-62 melanoma it was 42%; with LOX IMVI melanoma, 28%; in the assay with SK-MEL-28 melanoma, 36.2%; with SK-MEL-2 melanoma it was 69.4%; with EKVX NSCLC, 22.8%. In addition, the growth with SN12C renal was 38.9%; in the assay with UO-31 renal, 22.1%; in the assay with TK-10 renal it was 66%; in the assay on ACHN renal, 50.1%; in the assay with CAKI-1 renal, 29%; with A498 renal it was 79.3%. The results for the growth in the assay on CCRF-CEM leukemia and with MOLT-4 leukemia were 20.8% and 26.2%, respectively.

Turning to `CCCn1c(=O)c2[nH]c(-c3ccc(OCc4nc5ccc(C)cc5[nH]4)cc3)nc2n(CCC)c1=O`, the growth was 23.5% in the assay on HCT-15 colon; 38.7% with HT29 colon; -38.1% (active) with SNB-75 CNS; 34% in the assay on SNB-19 CNS; 6.38% (active) with U251 CNS; 39.2% with PC-3 prostate. The growth with SK-MEL-5 melanoma is 12.8%; in the assay on UACC-62 melanoma, 2.25% (active); with LOX IMVI melanoma, -20.3% (active); in the assay with SK-MEL-28 melanoma, 39.9%; in the assay on SK-MEL-2 melanoma, 52.1%; in the assay with EKVX NSCLC, 9.33% (active). Further, the growth was -5.67% (active) with SN12C renal; -91% (active) in the assay with UO-31 renal; -51.8% (active) with TK-10 renal; -88.2% (active) in the assay on ACHN renal; 6.1% (active) with CAKI-1 renal; -79.8% (active) in the assay with A498 renal. In addition, the values for the growth in the assay with CCRF-CEM leukemia and with MOLT-4 leukemia were 46.8% and 15.2%, respectively.

With `CC(C)CCSc1nc(NC2CC2)c(C#N)c(-c2ccc(C(C)C)cc2)n1`, the growth was 106% in the assay with HCT-15 colon; 108% in the assay on HT29 colon; 111% in the assay with SNB-75 CNS; 98.6% in the assay with SNB-19 CNS; 106% with U251 CNS; 106% in the assay on PC-3 prostate. Moreover, the growth with SK-MEL-5 melanoma is 102%; with UACC-62 melanoma it was 98.3%; in the assay on LOX IMVI melanoma, 100%; with SK-MEL-28 melanoma, 110%; in the assay with SK-MEL-2 melanoma, 98.9%; in the assay on EKVX NSCLC, 96.5%. Also, the growth in the assay on SN12C renal is 106%; with UO-31 renal, 103%; with TK-10 renal it was 99.4%; in the assay on ACHN renal, 108%; in the assay on CAKI-1 renal, 99.3%; with A498 renal, 109%. Moreover, the growth with CCRF-CEM leukemia is 95.4%; with MOLT-4 leukemia it was 98.9%.

Consider `COc1ccc(-c2ccc(SCC(=O)Nc3ccc(C#N)cc3)nn2)cc1`, for which the growth in the assay with HCT-15 colon is 97.3%; in the assay on HT29 colon it was 130%; in the assay on SNB-75 CNS it was 93.7%; in the assay with SNB-19 CNS, 64.9%; in the assay on U251 CNS it was 70.7%; in the assay on PC-3 prostate, 85%. In addition, the growth is 94.4% in the assay with SK-MEL-5 melanoma; 72.3% with UACC-62 melanoma; 84.7% with LOX IMVI melanoma; 97.7% with SK-MEL-28 melanoma; 114% with SK-MEL-2 melanoma; 95.1% in the assay with EKVX NSCLC. The growth is 95% with SN12C renal; 75.4% with UO-31 renal; 108% in the assay with TK-10 renal; 80.1% in the assay on ACHN renal; 81.4% in the assay with CAKI-1 renal; 124% in the assay on A498 renal. Moreover, the growth is 95.9% in the assay with CCRF-CEM leukemia and 94.4% in the assay on MOLT-4 leukemia.

Consider `CN(C)c1nc(NCCNS(=O)(=O)c2ccc(C(=O)/C=C/c3ccccc3)cc2)nc(Nc2ccc(F)cc2)n1`, for which the growth was -67.2% (active) in the assay with HCT-15 colon; -59.8% (active) with HT29 colon; 87.3% in the assay on SNB-75 CNS; 41.7% in the assay with SNB-19 CNS; -56.2% (active) in the assay on U251 CNS; 16.4% in the assay on PC-3 prostate. For the same compound, the growth was 30.2% with SK-MEL-5 melanoma; 26.5% in the assay with UACC-62 melanoma; -100% (active) in the assay on LOX IMVI melanoma; 31.4% in the assay on SK-MEL-28 melanoma; 81% in the assay on SK-MEL-2 melanoma; 29.1% in the assay with EKVX NSCLC. Moreover, the growth in the assay with SN12C renal is -89% (active); in the assay with UO-31 renal it was 18.2%; with TK-10 renal, 92.5%; in the assay on ACHN renal, 12.7%; with CAKI-1 renal, 38.1%; in the assay with A498 renal, 61.1%. In addition, the growth with CCRF-CEM leukemia was 14.8%; with MOLT-4 leukemia it was 8.21% (active).
